The text below walks through data of PubChem BioAssay.

A short description of assay [1]: anti-His antibody binders, primary screen, artefact control for SMM control protein annotation, biochemical, small-molecule microarray, 635 nm fluorescence (AID 1128).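 Also: score merges feature fluorescence with signal-to-noise for each printed compound spot.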 Particulars: anti-His Alexa647 antibody binding, higher = more signal.
In assay [2] the test system is Human papillomavirus type 1a E7 protein (residues 1-88). Put plainly: HPV1a E7 small-molecule binders, primary screen, biochemical, small-molecule microarray, residues 1-88, 635 nm (AID 1129). Particulars: small-molecule microarray binding, fluorescence 635 nm; higher = more signal.
The target of assay [3] is Focal adhesion kinase 1 (Homo sapiens) (UniProt Q05397). The experiment in a line: small-molecule microarray binders of FAK, primary screen, biochemical, 635/667 nm fluorescence, BSA, DTT (AID 1130).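 Also: composite of spot emission at 667 nm and signal to noise over triplicate slides.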 Particulars: PTK2 binding, 635 nm fluorescence, higher = more signal.
Assay [4] concerns Fibrinogen (Alexa647-labelled). The experiment in a line: fibrinogen binders on compound microarrays, profiling panel, artefact control for SMM control-protein annotation, biochemical, small-molecule microarray, 635/667 nm fluorescence (AID 1131).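 Also: z-score merges 667 nm fluorescence with per-spot signal-to-noise over triplicate slides.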 Particulars: fibrinogen-A647 binding fluorescence, higher = more signal.
Assay [5] addresses Follistatin (Homo sapiens) (UniProt P19883). The experiment in a line: follistatin binders on small-molecule microarrays, primary screen, biochemical, small-molecule microarray, 635/667 nm fluorescence (AID 1132). Particulars: FST binding, 635 nm fluorescence, higher = more signal.
The target in assay [6] is Fibroblast growth factor 2 (Homo sapiens) (UniProt P09038). Put plainly: FGF2 binders on small-molecule microarrays, primary screen, biochemical, small-molecule microarray, 635/667 nm fluorescence (AID 1133). The conditions noted are these: small-molecule microarray binding, FGF2, fluorescence 635/667; higher = more signal.
Assay [7] in a line: mitochondrial membrane potential change in A549 cells, profiling panel, cell-based, JC-1 fluorescence, basal, 24 h, 100 nL (AID 1138).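 Also: A549 lung adenocarcinoma cells under basal conditions with no added stimulus; test concentration not given here.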 The conditions noted are these: higher = more signal.
The next assay relates to Lefty1. The experiment in a line: Lefty1 binders on small-molecule microarrays, primary screen, biochemical, small-molecule microarray, 635/667 nm fluorescence (AID 1139). The conditions noted are these: small-molecule microarray binding, fluorescence 635/667; higher = more signal.
Assay [8] deals with wheat germ agglutinin (Triticum aestivum), Alexa647-labelled. Put plainly: wheat germ agglutinin binders on compound microarrays, profiling panel, artefact control for SMM control-protein annotation, biochemical, small-molecule microarray, 635/667 nm fluorescence (AID 1140).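 Also: score merges 667 nm feature emission with signal to noise over triplicate slides.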 Particulars: WGA-A647 binding, 635 nm fluorescence, higher = more signal.
Assay [9] deals with Luciferin 4-monooxygenase (Photinus pyralis) (UniProt P08659). Put plainly: firefly luciferase enzyme inhibitors, primary screen, biochemical, luminescence, purified enzyme, 2006 set (AID 1141).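 Also: cell-free assay with purified firefly luciferase at 100 ng per well in PBS; test concentration not given here.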 Particulars: SteadyGlo luminescence, 30 min, higher = more signal, called active from +8 up or from −8 down.
In assay [10] the test system is Wnt5a (protein binding on small-molecule microarray). Put plainly: Wnt5a binders on small-molecule microarray, primary screen, biophysical, 635/667 nm fluorescence (AID 1142).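 Also: fluorescence read at 667 nm with signal to noise per printed feature.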 Particulars: 635 nm fluorescence, higher = more signal.
Assay [11] is described as follows: cell viability in Huh7 cells, primary screen, cytotoxicity control for HCV replication inhibitor project, CellTiter-Glo luminescence, basal, 48 h (AID 1143).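 Also: Huh7 hepatoma cells carrying a hepatitis C replication reporter with no stimulus; test concentration not given here.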 The conditions noted are these: Huh7 HCV replicon, higher = more signal, called active from +8 up or from −8 down.
The nature of assay [12]: P. aeruginosa biofilm formation inhibitors, primary screen, PAO1 strain, BacTiter-Glo luminescence, LB-PBS (AID 1144). The conditions noted are these: 12 h, higher = more signal.
The nature of assay [13]: CREB reporter modulators without forskolin, primary screen, cell-based, PC12, CRE-LacZ reporter, unstimulated (AID 1145). Particulars: no forskolin, luminescence, 4.5 h, higher = more signal, called active from +8 up or from −8 down.
A short description of assay [14]: CREB reporter modulators under forskolin, primary screen, cell-based, PC12, CRE-LacZ reporter, forskolin-stimulated (AID 1146).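 Also: PC12 cells with 6xCRE LacZ reporter stimulated by forskolin 10 µM; beta-galactosidase reporter signal reflecting CREB driven transcription.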 Particulars: luminescence, 4.5 h, higher = more signal, called active from +8 up or from −8 down.
Assay [15] addresses Streptavidin (Streptomyces avidinii) (UniProt P22629). The experiment in a line: streptavidin binders on small-molecule microarray, primary screen, artefact control for SMM compound annotation, biophysical, 635/667 nm fluorescence (AID 1147).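 Also: signal reflects streptavidin binding to arrayed compounds as a control protein.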 The conditions noted are these: streptavidin binding, higher = more signal.
Assay [16] in a line: small-molecule binders of probe aInhba, primary screen, biochemical, small-molecule microarray, 635/667 nm fluorescence (AID 1148).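 Also: score merges 667nm spot fluorescence with signal-to-noise for antibody binding to printed compounds.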 Particulars: higher = more signal.
Assay [17] has as its target Torsin-1A (Homo sapiens) (UniProt O14656). Put plainly: torsin A binders from cell lysate, primary screen, small-molecule microarray, wild-type, 635/667 nm (AID 1149). The conditions noted are these: COS7 hTOR1A-WT lysate, 635 nm fluorescence, higher = more signal.
For assay [18] the target is unchanged. The experiment in a line: small-molecule binders of mutant TOR1A in lysate, primary screen, cell lysate, small-molecule microarray, COS7 lysate, 635/667 nm fluorescence (AID 1150).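 Also: score pools 667 nm emission and signal to noise measuring lysate protein binding.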 Particulars: COS7 hTOR1A mutant lysate, 635 nm fluorescence, higher = more signal.
Assay [19] relates to Sonic hedgehog protein (Shh). The experiment in a line: small-molecule binders of Shh protein, primary screen, biochemical, small-molecule microarray, 635/667 nm fluorescence (AID 1151).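 Also: Shh protein binding to compounds spotted on small-molecule microarray slides; score combines spot fluorescence intensity with signal-to-noise across triplicate slides.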 The conditions noted are these: small-molecule microarray binding, 635 nm fluorescence; higher = more signal.

The source made the active and inactive calls. Unless noted, no rule for the calls is given here.

Streptavidin (Streptomyces avidinii), sequence (P22629 whole entry, looked up): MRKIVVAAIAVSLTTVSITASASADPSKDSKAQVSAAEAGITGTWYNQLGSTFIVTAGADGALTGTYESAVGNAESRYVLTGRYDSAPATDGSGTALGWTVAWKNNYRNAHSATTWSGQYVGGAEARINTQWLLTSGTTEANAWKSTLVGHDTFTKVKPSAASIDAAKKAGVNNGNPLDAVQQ
Fibroblast growth factor 2 (Homo sapiens), sequence (P09038 whole entry, looked up): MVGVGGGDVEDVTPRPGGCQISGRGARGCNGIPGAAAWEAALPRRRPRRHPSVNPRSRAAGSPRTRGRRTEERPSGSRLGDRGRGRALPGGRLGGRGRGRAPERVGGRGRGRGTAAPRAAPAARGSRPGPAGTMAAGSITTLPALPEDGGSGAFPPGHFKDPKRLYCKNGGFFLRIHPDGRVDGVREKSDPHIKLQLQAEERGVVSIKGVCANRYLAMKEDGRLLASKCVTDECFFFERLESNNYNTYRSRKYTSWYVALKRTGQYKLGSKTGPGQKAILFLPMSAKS
Follistatin (Homo sapiens), sequence (P19883 whole entry, looked up): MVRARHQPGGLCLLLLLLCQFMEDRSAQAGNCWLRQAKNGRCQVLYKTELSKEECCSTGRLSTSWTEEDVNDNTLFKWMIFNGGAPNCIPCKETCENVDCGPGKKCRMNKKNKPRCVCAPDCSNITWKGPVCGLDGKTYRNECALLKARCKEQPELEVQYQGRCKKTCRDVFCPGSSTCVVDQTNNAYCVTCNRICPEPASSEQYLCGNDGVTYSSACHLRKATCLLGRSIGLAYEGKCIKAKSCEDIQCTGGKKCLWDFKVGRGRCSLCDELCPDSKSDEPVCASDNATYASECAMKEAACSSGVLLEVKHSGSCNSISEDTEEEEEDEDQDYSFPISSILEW
Focal adhesion kinase 1 (Homo sapiens), sequence (Q05397 whole entry, looked up): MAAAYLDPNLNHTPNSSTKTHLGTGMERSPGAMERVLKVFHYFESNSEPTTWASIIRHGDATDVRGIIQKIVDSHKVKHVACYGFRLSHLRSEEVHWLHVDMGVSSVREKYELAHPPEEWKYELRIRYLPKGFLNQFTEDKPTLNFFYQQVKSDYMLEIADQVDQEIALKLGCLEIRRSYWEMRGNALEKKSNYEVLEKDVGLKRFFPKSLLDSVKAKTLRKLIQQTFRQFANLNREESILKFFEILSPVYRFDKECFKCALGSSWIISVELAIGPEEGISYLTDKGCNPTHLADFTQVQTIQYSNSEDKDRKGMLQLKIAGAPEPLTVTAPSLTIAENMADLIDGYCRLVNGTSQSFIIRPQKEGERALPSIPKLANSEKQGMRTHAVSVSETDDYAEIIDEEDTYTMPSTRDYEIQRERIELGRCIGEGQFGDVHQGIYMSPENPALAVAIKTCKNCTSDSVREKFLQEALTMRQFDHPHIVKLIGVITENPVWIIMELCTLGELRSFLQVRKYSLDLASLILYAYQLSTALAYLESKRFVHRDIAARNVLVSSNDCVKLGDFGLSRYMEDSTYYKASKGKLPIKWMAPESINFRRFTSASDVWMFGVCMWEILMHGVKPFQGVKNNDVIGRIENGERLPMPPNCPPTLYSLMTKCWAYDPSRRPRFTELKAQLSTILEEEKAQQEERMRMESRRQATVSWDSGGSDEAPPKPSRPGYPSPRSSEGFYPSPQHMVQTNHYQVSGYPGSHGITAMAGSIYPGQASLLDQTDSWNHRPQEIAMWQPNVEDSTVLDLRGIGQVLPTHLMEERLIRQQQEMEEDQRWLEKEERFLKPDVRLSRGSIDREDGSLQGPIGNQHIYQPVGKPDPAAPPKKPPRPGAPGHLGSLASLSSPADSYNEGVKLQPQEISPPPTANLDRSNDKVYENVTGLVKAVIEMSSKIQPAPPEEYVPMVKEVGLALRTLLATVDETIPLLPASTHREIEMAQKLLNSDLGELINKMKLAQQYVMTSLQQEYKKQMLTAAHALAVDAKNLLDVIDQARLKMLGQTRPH
Luciferin 4-monooxygenase (Photinus pyralis), sequence (P08659 whole entry, looked up): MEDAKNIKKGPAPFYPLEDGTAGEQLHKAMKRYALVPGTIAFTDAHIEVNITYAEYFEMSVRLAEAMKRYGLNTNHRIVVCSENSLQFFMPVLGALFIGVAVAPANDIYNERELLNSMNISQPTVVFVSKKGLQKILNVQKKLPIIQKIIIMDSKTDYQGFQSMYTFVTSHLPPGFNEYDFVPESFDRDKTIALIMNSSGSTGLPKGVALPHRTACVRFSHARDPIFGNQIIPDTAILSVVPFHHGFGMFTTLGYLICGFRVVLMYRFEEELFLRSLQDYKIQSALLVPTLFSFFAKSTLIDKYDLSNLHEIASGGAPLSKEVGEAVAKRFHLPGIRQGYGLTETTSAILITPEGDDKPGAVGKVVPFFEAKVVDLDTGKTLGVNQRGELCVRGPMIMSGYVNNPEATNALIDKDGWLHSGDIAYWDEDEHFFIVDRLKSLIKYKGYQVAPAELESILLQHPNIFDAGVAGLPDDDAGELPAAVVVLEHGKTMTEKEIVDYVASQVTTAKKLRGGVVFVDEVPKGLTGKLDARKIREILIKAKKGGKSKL
Torsin-1A (Homo sapiens), sequence (O14656 whole entry, looked up): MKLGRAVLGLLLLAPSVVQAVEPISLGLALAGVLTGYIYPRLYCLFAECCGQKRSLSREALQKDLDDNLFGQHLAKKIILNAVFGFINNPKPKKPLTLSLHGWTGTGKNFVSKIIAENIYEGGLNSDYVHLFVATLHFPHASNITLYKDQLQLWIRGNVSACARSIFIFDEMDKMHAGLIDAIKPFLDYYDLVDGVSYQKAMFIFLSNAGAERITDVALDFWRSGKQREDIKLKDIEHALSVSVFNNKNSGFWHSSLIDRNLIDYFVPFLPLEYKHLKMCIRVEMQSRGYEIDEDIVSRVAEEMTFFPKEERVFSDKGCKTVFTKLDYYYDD

Regarding `O=C1C=C[C@@H](O)[C@@H]2[C@@H]3C(=O)N(C[C@@H]4CCCO4)C(=O)[C@@H]3CC[C@@H]12`, the composite z-score worked out at 0.518 in [1]; 0.686 in assay [2]; 0.18 in [3]; 0.418 in assay [4]; 0.23 in assay [5]; 0.535 in [6]. Also, the composite z-score is 0.756 with Lefty1; 0.221 in [8]; -0.142 in [10]; -0.029 in assay [15]; -0.0424 in assay [16]; 0.294 with Torsin-1A (Homo sapiens) [17]. In addition, the composite z-score was determined as 0.462 with Torsin-1A (Homo sapiens) [18] and 0.159 in assay [19]. Besides, the z-score is -0.117 in [7]; -0.0563 (inactive) in assay [9]; -0.228 (inactive) in assay [11]; 0.477 (inactive) in assay [12]; -0.295 (inactive) in assay [13]; -0.593 (inactive) in assay [14].

In the case of `CON=C[C@@H](C)[C@H](OCc1ccccc1)C(C)C`, the composite z-score in assay [1] is -0.032; in assay [2], -1.2; in [3], 0.119; in [4] it was -0.734; in assay [5], 0.359; in assay [6], 0.211. Moreover, the composite z-score in the assay with Lefty1 is 0.347; in assay [8] it was -0.195; in [10], 0.103; in assay [15] it was -0.0087; in [16] it was -0.0963; in the assay with Torsin-1A (Homo sapiens) [17], 0.537. In addition, the composite z-score with Torsin-1A (Homo sapiens) [18] is -0.253; in assay [19], 0.224. Further, the z-score is -1.1 in assay [7]; 0.592 (inactive) in [9]; -1.83 (inactive) in assay [11]; -1.54 (inactive) in [12]; 0.987 (inactive) in assay [13]; -0.278 (inactive) in assay [14].

As to `COc1ccc(C#C[C@@H]2C=C[C@H](OC(C)=O)[C@@H](COC(C)=O)O2)cc1`, the composite z-score in assay [1] came to 1.01; in assay [2] it was 0.282; in assay [3], 0.0919; in assay [4], 0.0177; in [5], 0.567; in [6] it was 0.183. The composite z-score stood at 0.649 with Lefty1; 0.217 in [8]; 0.392 in assay [10]; 0.271 in [15]; 0.0442 in assay [16]; 0.244 with Torsin-1A (Homo sapiens) [17]. The composite z-score with Torsin-1A (Homo sapiens) [18] was determined as 0.267; in assay [19] it was 0.882. The z-score is 0.0859 in [7]; -1.06 (inactive) in assay [9]; -3.46 (inactive) in assay [11]; 0.132 (inactive) in [12]; 0.291 (inactive) in assay [13]; 1.08 (inactive) in [14].

As to `CCCCC#C[C@@H]1C=C[C@H](Oc2cc(OC)c(OC)c(OC)c2)[C@@H](COC(=O)OCC)O1`, the composite z-score in [1] was 0.054; in [2], -0.637; in [3], -0.253; in assay [4], 0.388; in assay [5], 0.135; in assay [6], 0.265. Moreover, the composite z-score with Lefty1 is 0.386; in [8], -0.0925; in assay [10] it was -0.282; in assay [15] it was -0.523; in [16] it was -0.173; with Torsin-1A (Homo sapiens) [17] it was -0.0251. For the same compound, the composite z-score in the assay with Torsin-1A (Homo sapiens) [18] was -0.361; in [19] it was 0.375. Besides, the z-score was 2.36 in assay [7]; -1.12 (inactive) in assay [9]; -0.721 (inactive) in [11]; -0.264 (inactive) in assay [12]; 2 (inactive) in [13]; -0.684 (inactive) in [14].

`CON=C[C@@H](NS(=O)(=O)c1ccc(C)cc1)[C@H](C)C=CCC(=O)OC`: the composite z-score in assay [1] is 0.4; in assay [2], -1.15; in [3] it was 0.438; in assay [4], -0.717; in [5], 0.718; in assay [6], 0.747. Moreover, the composite z-score was 0.585 in the assay with Lefty1; -0.35 in assay [8]; 0.0181 in assay [10]; 0.188 in assay [15]; -0.128 in assay [16]; 0.379 with Torsin-1A (Homo sapiens) [17]. Also, the composite z-score with Torsin-1A (Homo sapiens) [18] was -0.199; in [19] it was 0.779. Also, the z-score in [7] is 0.764; in assay [9], -0.42 (inactive); in [11], 0.319 (inactive); in assay [12] it was -0.357 (inactive); in [13] it was 0.173 (inactive); in [14], -0.196 (inactive).
